# Experiments:
# Test in all cases: DAPPL (digital affinity profiling via proximity ligation, sequencing); 10 mM Tris-HCl pH 7.5, 50 mM NaCl, 1 mM DTT, 4% glycerol, room temperature, 30 min; GST-TFs on glutathione beads, 16-mer random dsDNA library, 0.1% formaldehyde crosslink after washing; high values mean tight binding
# FLI1 = target: T1, FLI1 (Homo sapiens, UniProt Q01543 1-452); settings: protein: recombinant; tags: N-terminal GST; dsDNA, one strand shown
# T1 sequence: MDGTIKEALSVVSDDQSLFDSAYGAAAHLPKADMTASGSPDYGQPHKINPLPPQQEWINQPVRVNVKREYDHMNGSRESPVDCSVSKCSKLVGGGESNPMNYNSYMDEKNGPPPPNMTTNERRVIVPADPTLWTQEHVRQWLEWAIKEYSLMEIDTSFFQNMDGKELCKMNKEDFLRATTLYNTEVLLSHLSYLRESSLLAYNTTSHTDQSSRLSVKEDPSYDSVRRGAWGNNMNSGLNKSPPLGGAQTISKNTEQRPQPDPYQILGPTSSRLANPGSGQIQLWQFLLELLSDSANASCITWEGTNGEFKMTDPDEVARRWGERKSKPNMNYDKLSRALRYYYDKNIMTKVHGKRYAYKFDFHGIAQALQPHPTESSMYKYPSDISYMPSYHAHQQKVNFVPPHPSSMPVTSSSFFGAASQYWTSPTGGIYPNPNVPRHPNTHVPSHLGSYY
# Outline: (§1)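 Binding signal is defined as a hexamer's read frequency for one factor over its frequency for the tag-only sample. To obtain reads, GST-fused human transcription factors were expressed in yeast, captured on glutathione beads, barcoded with DNA and pooled with that sample. Pools met 200 nmole of a 16-mer random double-stranded DNA library in Tris/NaCl/DTT/glycerol buffer for 30 min at room temperature before washing, 0.1% formaldehyde crosslinking, proximity ligation (BsaI/T4 ligase, 1 h, 37 °C), PCR and Illumina NextSeq500 sequencing.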
# ELK1 = target: T2, ELK1 (Homo sapiens, UniProt P19419 1-428); settings: protein: recombinant; tags: N-terminal GST; dsDNA, one strand shown
# T2 sequence: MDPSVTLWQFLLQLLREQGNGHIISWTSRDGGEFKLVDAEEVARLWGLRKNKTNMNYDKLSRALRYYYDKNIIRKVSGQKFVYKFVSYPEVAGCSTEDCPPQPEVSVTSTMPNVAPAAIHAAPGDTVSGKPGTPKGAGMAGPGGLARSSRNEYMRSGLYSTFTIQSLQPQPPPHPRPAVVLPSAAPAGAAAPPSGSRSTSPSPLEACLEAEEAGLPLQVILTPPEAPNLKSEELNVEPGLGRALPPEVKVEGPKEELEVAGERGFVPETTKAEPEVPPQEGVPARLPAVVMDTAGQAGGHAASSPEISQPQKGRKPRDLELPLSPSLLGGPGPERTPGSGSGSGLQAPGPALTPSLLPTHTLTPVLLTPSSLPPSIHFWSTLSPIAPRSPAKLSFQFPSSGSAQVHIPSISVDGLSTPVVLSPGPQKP
# Outline: as §1
# GABPA = target: T3, GABPA (Homo sapiens, UniProt Q06546 1-454); settings: protein: recombinant; tags: N-terminal GST; dsDNA, one strand shown
# T3 sequence: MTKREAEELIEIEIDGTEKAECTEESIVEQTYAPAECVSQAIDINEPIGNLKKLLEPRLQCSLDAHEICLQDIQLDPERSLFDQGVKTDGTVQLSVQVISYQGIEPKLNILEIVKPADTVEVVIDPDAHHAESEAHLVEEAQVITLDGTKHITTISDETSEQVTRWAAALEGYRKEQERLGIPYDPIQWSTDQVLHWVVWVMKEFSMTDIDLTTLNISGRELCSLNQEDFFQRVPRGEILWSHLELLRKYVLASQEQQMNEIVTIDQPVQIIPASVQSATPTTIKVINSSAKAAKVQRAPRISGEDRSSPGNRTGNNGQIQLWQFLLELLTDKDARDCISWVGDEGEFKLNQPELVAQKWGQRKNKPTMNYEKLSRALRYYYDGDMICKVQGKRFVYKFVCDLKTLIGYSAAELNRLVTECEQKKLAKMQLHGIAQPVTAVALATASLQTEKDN
# Outline: as §1
# ERG = target: T4, ERG (Homo sapiens, UniProt P11308 1-479); settings: protein: recombinant; tags: N-terminal GST; dsDNA, one strand shown
# T4 sequence: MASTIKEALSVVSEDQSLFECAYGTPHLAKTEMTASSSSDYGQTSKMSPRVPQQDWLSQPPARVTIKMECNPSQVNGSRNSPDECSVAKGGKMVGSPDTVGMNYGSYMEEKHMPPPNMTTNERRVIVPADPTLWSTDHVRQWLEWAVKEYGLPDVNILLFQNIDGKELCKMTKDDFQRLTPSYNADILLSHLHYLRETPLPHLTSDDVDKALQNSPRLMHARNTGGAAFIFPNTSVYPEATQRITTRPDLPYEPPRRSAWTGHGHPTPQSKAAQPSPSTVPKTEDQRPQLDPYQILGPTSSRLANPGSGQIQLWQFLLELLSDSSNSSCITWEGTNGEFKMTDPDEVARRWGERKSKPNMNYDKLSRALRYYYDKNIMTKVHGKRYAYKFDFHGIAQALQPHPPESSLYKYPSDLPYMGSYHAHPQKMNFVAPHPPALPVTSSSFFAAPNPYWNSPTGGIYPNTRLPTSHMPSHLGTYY
# Outline: as §1
# ELF1 = ELF1 (Homo sapiens, UniProt P32519 1-619); settings: protein: recombinant; tags: N-terminal GST; dsDNA, one strand shown
# Outline: as §1
# EHF = target: T5, EHF (Homo sapiens, UniProt Q9NZC4 1-300); settings: protein: recombinant; tags: N-terminal GST; dsDNA, one strand shown
# T5 sequence: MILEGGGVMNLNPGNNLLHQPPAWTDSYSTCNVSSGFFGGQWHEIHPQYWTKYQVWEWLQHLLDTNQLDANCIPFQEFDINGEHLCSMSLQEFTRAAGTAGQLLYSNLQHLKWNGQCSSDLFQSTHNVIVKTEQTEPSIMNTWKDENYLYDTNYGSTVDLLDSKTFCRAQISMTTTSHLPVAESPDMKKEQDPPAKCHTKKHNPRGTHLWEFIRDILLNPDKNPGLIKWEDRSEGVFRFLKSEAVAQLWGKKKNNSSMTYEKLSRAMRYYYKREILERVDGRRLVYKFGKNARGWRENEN
# Outline: as §1
# SPI1 = SPI1 (Homo sapiens, UniProt P17947 1-270); settings: protein: recombinant; tags: N-terminal GST; dsDNA, one strand shown
# Outline: as §1
# SPIB = SPIB (Homo sapiens, UniProt Q01892 1-262); settings: protein: recombinant; tags: N-terminal GST; dsDNA, one strand shown
# Outline: as §1
# ELK3 = target: T6, ELK3 (Homo sapiens, UniProt P41970 1-407); settings: protein: recombinant; tags: N-terminal GST; dsDNA, one strand shown
# T6 sequence: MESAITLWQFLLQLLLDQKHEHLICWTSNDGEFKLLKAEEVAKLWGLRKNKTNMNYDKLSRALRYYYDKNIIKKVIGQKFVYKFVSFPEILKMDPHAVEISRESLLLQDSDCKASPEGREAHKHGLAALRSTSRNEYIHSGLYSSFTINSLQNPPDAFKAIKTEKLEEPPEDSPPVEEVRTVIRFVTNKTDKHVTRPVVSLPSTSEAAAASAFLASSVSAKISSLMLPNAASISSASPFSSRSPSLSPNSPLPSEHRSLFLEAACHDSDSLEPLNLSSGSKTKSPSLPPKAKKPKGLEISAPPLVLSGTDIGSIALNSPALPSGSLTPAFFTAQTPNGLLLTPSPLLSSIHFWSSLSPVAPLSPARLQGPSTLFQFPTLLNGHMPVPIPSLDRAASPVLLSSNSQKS
# Outline: as §1
# FEV = target: T7, FEV (Homo sapiens, UniProt Q99581 1-238); settings: protein: recombinant; tags: N-terminal GST; dsDNA, one strand shown
# T7 sequence: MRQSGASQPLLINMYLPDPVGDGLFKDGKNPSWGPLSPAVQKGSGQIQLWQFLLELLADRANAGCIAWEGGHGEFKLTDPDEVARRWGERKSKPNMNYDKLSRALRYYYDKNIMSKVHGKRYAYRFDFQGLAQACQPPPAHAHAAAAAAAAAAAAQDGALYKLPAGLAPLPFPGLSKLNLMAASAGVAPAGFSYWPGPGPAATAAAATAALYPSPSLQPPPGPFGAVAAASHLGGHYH
# Outline: as §1
# ETV5 = ETV5 (Homo sapiens, UniProt P41161 1-510); settings: protein: recombinant; tags: N-terminal GST; dsDNA, one strand shown
# Outline: as §1
# HSF1 = HSF1 (Homo sapiens, UniProt Q00613 1-529); settings: protein: recombinant; tags: N-terminal GST; chain copies: 3; dsDNA, one strand shown
# Outline: as §1
# SPIC = target: T8, SPIC (Homo sapiens, UniProt Q8N5J4 1-248); settings: protein: recombinant; tags: N-terminal GST; dsDNA, one strand shown
# T8 sequence: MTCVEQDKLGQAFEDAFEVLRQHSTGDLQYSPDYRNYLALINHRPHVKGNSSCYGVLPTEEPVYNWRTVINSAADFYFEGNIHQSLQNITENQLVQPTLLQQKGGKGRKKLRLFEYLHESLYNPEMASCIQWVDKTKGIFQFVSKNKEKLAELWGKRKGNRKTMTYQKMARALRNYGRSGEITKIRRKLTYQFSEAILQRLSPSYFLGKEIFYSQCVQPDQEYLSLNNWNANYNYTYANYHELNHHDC
# Outline: as §1
# ELF4 = ELF4 (Homo sapiens, UniProt Q99607 1-663); settings: protein: recombinant; tags: N-terminal GST; dsDNA, one strand shown
# Outline: as §1
# ELK4 = target: T9, ELK4 (Homo sapiens, UniProt P28324-2 1-405); settings: protein: recombinant; tags: N-terminal GST; dsDNA, one strand shown
# T9 sequence: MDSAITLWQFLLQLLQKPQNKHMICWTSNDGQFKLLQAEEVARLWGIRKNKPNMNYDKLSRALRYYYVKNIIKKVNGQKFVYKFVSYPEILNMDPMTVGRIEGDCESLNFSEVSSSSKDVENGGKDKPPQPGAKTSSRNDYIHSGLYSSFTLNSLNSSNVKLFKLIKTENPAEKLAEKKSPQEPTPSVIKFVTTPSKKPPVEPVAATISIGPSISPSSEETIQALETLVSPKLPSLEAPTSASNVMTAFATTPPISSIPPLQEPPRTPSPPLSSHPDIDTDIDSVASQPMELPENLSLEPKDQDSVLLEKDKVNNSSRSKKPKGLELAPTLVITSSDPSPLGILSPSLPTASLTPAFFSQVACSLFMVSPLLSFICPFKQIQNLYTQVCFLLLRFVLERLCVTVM
# Outline: as §1
# ETV2 = target: T10, ETV2 (Homo sapiens, UniProt O00321 1-342); settings: protein: recombinant; tags: N-terminal GST; dsDNA, one strand shown
# T10 sequence: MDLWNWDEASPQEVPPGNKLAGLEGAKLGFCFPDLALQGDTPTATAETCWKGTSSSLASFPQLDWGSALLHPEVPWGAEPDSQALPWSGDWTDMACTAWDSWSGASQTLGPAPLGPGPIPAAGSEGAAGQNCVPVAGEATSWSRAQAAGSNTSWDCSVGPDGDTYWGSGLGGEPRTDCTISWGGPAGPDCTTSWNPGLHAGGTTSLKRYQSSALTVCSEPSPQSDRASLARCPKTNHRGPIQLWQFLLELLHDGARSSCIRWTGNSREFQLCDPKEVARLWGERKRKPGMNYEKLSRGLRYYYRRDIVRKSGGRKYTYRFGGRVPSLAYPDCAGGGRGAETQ
# Outline: as §1
# ELF3 = target: T11, ELF3 (Homo sapiens, UniProt P78545 1-371); settings: protein: recombinant; tags: N-terminal GST; dsDNA, one strand shown
# T11 sequence: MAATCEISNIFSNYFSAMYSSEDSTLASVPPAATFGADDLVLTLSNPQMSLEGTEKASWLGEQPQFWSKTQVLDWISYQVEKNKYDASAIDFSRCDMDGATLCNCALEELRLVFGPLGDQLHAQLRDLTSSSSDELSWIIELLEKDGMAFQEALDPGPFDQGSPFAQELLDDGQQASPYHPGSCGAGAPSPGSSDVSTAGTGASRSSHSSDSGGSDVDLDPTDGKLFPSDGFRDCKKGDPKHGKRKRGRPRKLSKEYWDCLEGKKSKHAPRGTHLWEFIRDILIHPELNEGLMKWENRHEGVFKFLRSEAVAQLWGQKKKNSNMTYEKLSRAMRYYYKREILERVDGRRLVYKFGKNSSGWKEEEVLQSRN
# Outline: as §1
# CRX = CRX (Homo sapiens, UniProt O43186 1-299); settings: protein: recombinant; tags: N-terminal GST; dsDNA, one strand shown
# Outline: as §1
# ETV1 = ETV1 (Homo sapiens, UniProt P50549 1-477); settings: protein: recombinant; tags: N-terminal GST; dsDNA, one strand shown
# Outline: as §1
# ETV5, sequence (P41161 whole entry): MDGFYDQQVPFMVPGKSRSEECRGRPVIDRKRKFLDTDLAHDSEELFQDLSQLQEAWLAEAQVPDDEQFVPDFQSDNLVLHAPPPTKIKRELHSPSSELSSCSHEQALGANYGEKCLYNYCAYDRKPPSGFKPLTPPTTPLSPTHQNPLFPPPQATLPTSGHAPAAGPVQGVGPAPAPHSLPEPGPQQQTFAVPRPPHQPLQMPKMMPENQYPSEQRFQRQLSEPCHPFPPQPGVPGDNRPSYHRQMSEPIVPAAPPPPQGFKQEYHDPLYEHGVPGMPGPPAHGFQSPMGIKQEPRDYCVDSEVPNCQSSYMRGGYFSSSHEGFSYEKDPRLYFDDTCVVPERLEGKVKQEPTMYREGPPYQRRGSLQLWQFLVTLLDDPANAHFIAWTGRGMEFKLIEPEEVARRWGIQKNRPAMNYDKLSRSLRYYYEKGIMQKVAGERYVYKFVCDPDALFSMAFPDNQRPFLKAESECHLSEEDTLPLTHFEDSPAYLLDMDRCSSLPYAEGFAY
# CRX, sequence (O43186 whole entry): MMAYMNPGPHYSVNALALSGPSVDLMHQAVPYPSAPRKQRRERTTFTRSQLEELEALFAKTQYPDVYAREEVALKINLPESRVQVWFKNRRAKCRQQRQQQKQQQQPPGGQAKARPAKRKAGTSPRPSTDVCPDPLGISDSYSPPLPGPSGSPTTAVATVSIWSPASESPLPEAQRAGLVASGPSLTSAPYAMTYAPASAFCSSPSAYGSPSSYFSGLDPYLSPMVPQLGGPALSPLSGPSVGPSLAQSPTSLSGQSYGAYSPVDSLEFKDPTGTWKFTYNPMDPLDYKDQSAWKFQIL
# SPIB, sequence (Q01892 whole entry): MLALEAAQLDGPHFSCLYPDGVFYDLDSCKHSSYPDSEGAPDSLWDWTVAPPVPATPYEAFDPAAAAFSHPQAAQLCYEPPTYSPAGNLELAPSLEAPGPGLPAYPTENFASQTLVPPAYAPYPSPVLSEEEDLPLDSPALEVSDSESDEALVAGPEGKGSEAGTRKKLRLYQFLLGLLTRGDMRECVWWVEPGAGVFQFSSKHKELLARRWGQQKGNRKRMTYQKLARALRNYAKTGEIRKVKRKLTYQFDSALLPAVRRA
# HSF1, sequence (Q00613 whole entry): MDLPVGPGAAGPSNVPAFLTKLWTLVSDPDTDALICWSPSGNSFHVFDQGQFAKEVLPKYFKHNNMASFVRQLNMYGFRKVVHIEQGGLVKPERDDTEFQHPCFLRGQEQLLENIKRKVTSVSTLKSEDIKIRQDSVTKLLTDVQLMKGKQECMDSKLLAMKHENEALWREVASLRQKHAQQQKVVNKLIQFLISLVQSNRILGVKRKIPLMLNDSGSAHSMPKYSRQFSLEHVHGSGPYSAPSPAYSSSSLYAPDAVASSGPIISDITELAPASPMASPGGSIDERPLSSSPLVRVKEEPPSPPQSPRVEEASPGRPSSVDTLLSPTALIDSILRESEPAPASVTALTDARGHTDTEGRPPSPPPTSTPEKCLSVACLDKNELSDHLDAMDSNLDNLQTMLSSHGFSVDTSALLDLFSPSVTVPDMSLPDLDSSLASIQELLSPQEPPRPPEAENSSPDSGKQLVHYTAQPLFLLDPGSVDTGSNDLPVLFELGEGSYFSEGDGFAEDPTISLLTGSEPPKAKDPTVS
# ELF1, sequence (P32519 whole entry): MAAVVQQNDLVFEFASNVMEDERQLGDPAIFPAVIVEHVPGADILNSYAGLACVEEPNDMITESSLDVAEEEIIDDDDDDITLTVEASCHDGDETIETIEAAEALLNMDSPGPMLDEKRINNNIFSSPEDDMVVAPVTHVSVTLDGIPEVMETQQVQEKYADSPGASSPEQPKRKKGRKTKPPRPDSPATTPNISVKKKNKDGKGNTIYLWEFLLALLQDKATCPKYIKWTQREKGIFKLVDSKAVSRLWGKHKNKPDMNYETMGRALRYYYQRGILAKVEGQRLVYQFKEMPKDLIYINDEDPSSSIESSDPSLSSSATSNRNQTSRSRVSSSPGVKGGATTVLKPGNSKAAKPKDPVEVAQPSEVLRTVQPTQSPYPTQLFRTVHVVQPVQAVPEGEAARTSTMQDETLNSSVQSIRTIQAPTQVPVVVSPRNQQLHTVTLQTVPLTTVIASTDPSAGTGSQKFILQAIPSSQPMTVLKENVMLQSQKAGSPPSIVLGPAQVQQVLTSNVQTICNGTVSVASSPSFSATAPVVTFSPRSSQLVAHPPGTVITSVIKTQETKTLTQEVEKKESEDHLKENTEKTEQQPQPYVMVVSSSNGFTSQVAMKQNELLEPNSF
# ELF4, sequence (Q99607 whole entry): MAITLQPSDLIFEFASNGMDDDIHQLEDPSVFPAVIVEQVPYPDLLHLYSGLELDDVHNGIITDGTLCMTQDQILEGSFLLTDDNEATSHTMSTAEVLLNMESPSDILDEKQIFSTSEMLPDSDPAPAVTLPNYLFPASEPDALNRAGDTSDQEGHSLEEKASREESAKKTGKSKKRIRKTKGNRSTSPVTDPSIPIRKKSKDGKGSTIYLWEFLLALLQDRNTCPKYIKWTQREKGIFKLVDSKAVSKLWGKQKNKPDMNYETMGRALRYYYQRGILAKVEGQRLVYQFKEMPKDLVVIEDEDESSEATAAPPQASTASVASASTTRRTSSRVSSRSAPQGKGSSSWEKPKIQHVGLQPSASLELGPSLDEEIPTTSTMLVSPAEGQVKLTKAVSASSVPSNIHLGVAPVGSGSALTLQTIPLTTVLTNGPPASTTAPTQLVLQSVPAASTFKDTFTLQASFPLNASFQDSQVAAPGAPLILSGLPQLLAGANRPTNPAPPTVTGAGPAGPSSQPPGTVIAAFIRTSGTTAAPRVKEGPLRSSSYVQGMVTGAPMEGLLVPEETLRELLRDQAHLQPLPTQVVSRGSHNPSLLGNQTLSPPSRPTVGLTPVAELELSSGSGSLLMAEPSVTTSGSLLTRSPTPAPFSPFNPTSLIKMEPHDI
# ETV1, sequence (P50549 whole entry): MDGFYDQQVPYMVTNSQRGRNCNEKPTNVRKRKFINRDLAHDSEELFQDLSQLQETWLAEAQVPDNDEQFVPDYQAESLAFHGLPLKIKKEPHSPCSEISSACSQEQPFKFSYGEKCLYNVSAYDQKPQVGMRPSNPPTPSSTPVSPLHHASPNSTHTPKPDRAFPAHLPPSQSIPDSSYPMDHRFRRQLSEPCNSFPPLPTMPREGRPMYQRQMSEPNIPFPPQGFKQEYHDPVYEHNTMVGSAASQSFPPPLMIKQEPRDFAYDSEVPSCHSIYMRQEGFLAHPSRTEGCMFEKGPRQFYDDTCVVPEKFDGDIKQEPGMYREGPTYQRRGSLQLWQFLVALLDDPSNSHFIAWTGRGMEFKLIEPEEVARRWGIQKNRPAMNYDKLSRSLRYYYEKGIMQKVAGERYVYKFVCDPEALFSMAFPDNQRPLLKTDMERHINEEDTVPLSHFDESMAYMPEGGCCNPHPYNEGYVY
sequence,measurement,setting,value
CCTTCC,binding signal,FLI1,"2.45 fold enrichment (6-mer frequency, TF over GST control)"
same,binding signal,ELK1,"2.68 fold enrichment (6-mer frequency, TF over GST control)"
same,binding signal,GABPA,"2.22 fold enrichment (6-mer frequency, TF over GST control)"
same,binding signal,ERG,"3.03 fold enrichment (6-mer frequency, TF over GST control)"
same,binding signal,ELF1,"2.39 fold enrichment (6-mer frequency, TF over GST control)"
same,binding signal,EHF,"2.75 fold enrichment (6-mer frequency, TF over GST control)"
same,binding signal,SPI1,"2.48 fold enrichment (6-mer frequency, TF over GST control)"
same,binding signal,SPIB,"2.75 fold enrichment (6-mer frequency, TF over GST control)"
same,binding signal,ELK3,"2.47 fold enrichment (6-mer frequency, TF over GST control)"
same,binding signal,FEV,"2.78 fold enrichment (6-mer frequency, TF over GST control)"
same,binding signal,ETV5,"2.73 fold enrichment (6-mer frequency, TF over GST control)"
same,binding signal,HSF1,"1.81 fold enrichment (6-mer frequency, TF over GST control)"
same,binding signal,SPIC,"2.36 fold enrichment (6-mer frequency, TF over GST control)"
same,binding signal,ELF4,"2.5 fold enrichment (6-mer frequency, TF over GST control)"
same,binding signal,ELK4,"2.19 fold enrichment (6-mer frequency, TF over GST control)"
same,binding signal,ETV2,"2.51 fold enrichment (6-mer frequency, TF over GST control)"
same,binding signal,ELF3,"2.27 fold enrichment (6-mer frequency, TF over GST control)"
same,binding signal,CRX,"1.26 fold enrichment (6-mer frequency, TF over GST control)"
same,binding signal,ETV1,"2.55 fold enrichment (6-mer frequency, TF over GST control)"
